# Measurements from PubChem BioAssay (Tox21).
# Values joined by “and” are separate entries in the source; they are usually repeats but may differ in a detail not shown here. Identical values can stand only once. Results filed as inconclusive are left out. Entries that show only a call come without a potency. A structure can be active in one record and inactive in another. Active and inactive are the calls of the source. Unless noted, calls follow the shape of the dose curve; as a rule, active = well fitted curve in the direction sought with a large enough effect in the repeat runs; inconclusive = weak or mixed curves; inactive = no such curve, though single readings can be large; an effect the other way counts as inactive or inconclusive.
# How the values were obtained:
# [1] = qHTS assay for small molecules that induce genotoxicity in human embryonic kidney cells expressing luciferase-tagged ATAD5 (AID 651632); also: nearly all actives have a fitted effect of over 15% in size; also: potency is read from the fitted curve at half-maximal effect
# Procedure, shortened: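 A rise in luciferase signal from ATAD5-tagged HEK293T cells marks genetic stress. Cells were exposed to compounds for 16 hr at 37C, 5% CO2, then luciferase was quantified after a 30 min room-temperature incubation with Amplite.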
# [2] = qHTS assay for small molecule agonists of the p53 signaling pathway - cell viability (AID 651633; calls by dose curve; also: nearly all actives have a fitted effect of over 30% in size; also: potency is read from the fitted curve at half-maximal effect)
# Procedure, shortened: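 p53RE-bla cells were treated with compound for 16 hours at 37 C. Cytotoxicity was then measured as CellTiter-Glo luminescence after 30 min at room temperature.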
# [3] = qHTS assay for small molecules that induce genotoxicity in human embryonic kidney cells expressing luciferase-tagged ATAD5 - cell viability (AID 651634; calls by dose curve; also: nearly all actives have a fitted effect of over 25% in size; also: potency is read from the fitted curve at half-maximal effect)
# Procedure, shortened: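 Cytotoxicity counter-readout: after 15.5 hr compound treatment at 37C, live-cell protease activity in ATAD5-luciferase HEK293T cells measured by CellTiter-Fluor fluorescence, 30 min development at 37C.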
# [4] = qHTS assay for small molecule disruptors of the mitochondrial membrane potential (AID 720635); also: potency is read from the fitted curve at half-maximal effect
# Procedure, shortened: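 HepG2 cells exposed to compound 1 hr at 37C, then Mito-MPS dye 30 min. Ratio read of aggregate (540/590 nm) versus monomer (490/535 nm) fluorescence.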
# [5] = qHTS assay to test for compound auto fluorescence at 590 nm (red) in HepG2 cells (AID 720674)
# Procedure, shortened: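 Seeding: 2,000 HepG2 cells/well, MEM/10% FBS, overnight 37 C. Dosing: compound vs DMSO. Incubation: 1 hr, 37 C, 5% CO2. Read: fluorescence 540 ex/590 em, Rose Bengal sodium as red reference.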
# [6] = qHTS assay to test for compound auto fluorescence at 535 nm (green) in HepG2 cells (AID 720675)
# [7] = qHTS assay to test for compound auto fluorescence at 460 nm (blue) in HEK293 cells (AID 720678); also: potency is read from the fitted curve at half-maximal effect
# Procedure, shortened: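 After cell attachment (4-5 hr, 37C), compounds were pinned onto HEK293 monolayers in 10% dialyzed FBS medium. The blue channel (405/460 nm) was read following overnight culture. Equivalency was calculated against triamterene.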
# [8] = qHTS assay to test for compound auto fluorescence at 590 nm (red) in HEK293 cells (AID 720679)
# Procedure, shortened: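 Plates of HEK293 cells (10% dialyzed FBS) are treated with 23 nL compound or DMSO vehicle after a 4-5 hr attachment period, incubated overnight at 37C, and read for red fluorescence at 540/590nm.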
# [9] = qHTS assay for small molecule disruptors of the mitochondrial membrane potential - cell viability (AID 720634; calls by dose curve; also: nearly all actives have a fitted effect of over 20% in size; also: potency is read from the fitted curve at half-maximal effect)
# Procedure, shortened: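 Cytotoxicity was quantified from ATP content by CellTiter-Glo luminescence in the same wells as the MMP dye read-out. HepG2 (2,000 cells/well) were plated overnight and exposed to compounds for 1 hr at 37 C.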
# Tags tell the direction and shape of the fitted curve or compound fluorescence and quenching.
SMILES,Potency [1],Potency [2],Potency [3],Potency [4],Potency [5],Potency [6],Potency [7],Potency [8],Potency [9],"fluorescence, relative to Rose Bengal [5]","fluorescence, % of fluorescein control [6]","fluorescence, % of triamterene [7]","fluorescence, % of fluorescent control [8]"
O=C(Nc1cccc(C(F)(F)F)c1)c1cc(Br)cc(Br)c1O,inactive,473 nM (active) and 686 nM (active),13.3 µM (active),335 nM (active) and 109 nM (active),inactive,inactive,inactive,inactive,,,,,
O=C(O)c1c(Cl)cccc1Cl,inactive,inactive,inactive,,inactive,inactive,inactive,inactive,inactive,,,,
CCC1OCC(COc2ccc(Oc3ccccc3)cc2)O1 (centres undefined),inactive,inactive,inactive,,inactive,inactive,,inactive,inactive,,,,
COc1cc(-c2nc(NC(=O)c3cc4cc(C)cc(C)c4n3CC(=O)O)sc2CCC2CCCCC2)c(OC)cc1Cl,inactive,3.97 µM (active),39.7 µM (active),,inactive,inactive,,inactive,inactive,,,,
Clc1ccc2n[nH]nc2c1,inactive,inactive,inactive,,inactive,inactive,inactive,inactive,inactive,,,,
CC(C)CCCCCCCCCCCCCCC(=O)O,inactive,61.1 µM (active),inactive,,inactive,inactive,inactive,inactive,,,,,
C[C@H](CCC(=O)O)[C@H]1CC[C@H]2[C@@H]3CC[C@@H]4C[C@H](O)CC[C@]4(C)[C@H]3CC[C@]12C,inactive,27.2 µM (active) and 27.3 µM (active),inactive,60.9 µM (active),inactive,inactive,,inactive,,,,,
COc1ccc(-c2ccc3cc(C(=O)O)ccc3c2)cc1C12CC3CC(CC(C3)C1)C2,inactive,3.76 µM (active),inactive,,inactive,inactive,inactive,inactive,inactive,,,,
CC(C)n1nc(-c2cc3cc(O)ccc3[nH]2)c2c(N)ncnc21,9.44 µM (active),26.6 µM (active),0.75 µM (active),,inactive,inactive,inactive,inactive,inactive,,,,
O=C(Nc1cccc(Cl)c1)OCC#CCCl,inactive,68.6 µM (active),61.1 µM (active),21.7 µM (active),inactive,inactive,inactive,,,,,,
CC(C)(C)CC(C)(C)c1ccc(OCCOCC[N+](C)(C)Cc2ccccc2)cc1,inactive,29.8 µM (active) and 61.1 µM (active),29.8 µM (active) and 68.5 µM (active),11.9 µM (active) and 21.7 µM (active),inactive,inactive,inactive,inactive,,,,,
O=C(NOCC1CC1)c1ccc(F)c(F)c1Nc1ccc(I)cc1Cl,inactive,23.7 µM (active),inactive,8.41 µM (active),inactive,inactive,inactive,inactive,,,,,
NNC(=O)c1cccc(C(=O)NN)c1,inactive,inactive,inactive,,inactive,inactive,inactive,inactive,inactive,,,,
Cc1ccc(O)c2ncccc12,inactive,inactive,inactive,,inactive,inactive,inactive,inactive,inactive,,,,
C[C@@H](NCCCc1cccc(C(F)(F)F)c1)c1cccc2ccccc12,inactive,18.8 µM (active),26.6 µM (active),,inactive,inactive,inactive,inactive,26.6 µM (active),,,,
OC1(c2ccc(Cl)c(C(F)(F)F)c2)CCN(CCCC(c2ccc(F)cc2)c2ccc(F)cc2)CC1,inactive,9.44 µM (active),23.7 µM (active),,inactive,inactive,inactive,inactive,inactive,,,,
CC(C)(C)CC(C)(C)c1ccc(O)c(Cc2ccc(Cl)cc2Cl)c1,inactive,13.3 µM (active),23.7 µM (active),1.68 µM (active),inactive,inactive,,inactive,,,,,
CCCCN(CCCC)C(=O)N(CCCC)CCCC,inactive,inactive,inactive,,inactive,inactive,,,,,,,
O=C(c1ccc(F)cc1)C1CCN(CCn2c(=O)[nH]c3ccccc3c2=O)CC1,inactive,inactive,inactive,,inactive,inactive,,inactive,inactive,,,,

SMILES,Potency [1],Potency [2],Potency [3],Potency [4],Potency [5],Potency [6],Potency [7],Potency [8],Potency [9],"fluorescence, relative to Rose Bengal [5]","fluorescence, % of fluorescein control [6]","fluorescence, % of triamterene [7]","fluorescence, % of fluorescent control [8]"
Nc1c(Cl)cc(Cl)cc1Cl,inactive,inactive,inactive,,inactive,inactive,inactive,inactive,inactive,,,,
CC(C)c1ccc2c(c1)CC[C@H]1[C@](C)(CN)CCC[C@]21C,inactive,27.3 µM (active),38.6 µM (active),,inactive,inactive,inactive,inactive,,,,,
Cc1onc(-c2ccccc2Cl)c1C(=O)N[C@@H]1C(=O)N2[C@@H]1SC(C)(C)[C@@H]2C(=O)O,inactive,inactive,inactive,,,,,,inactive,-0.424% [at 18.6 µM] (inactive),-0.13% [at 18.6 µM] (inactive),-0.0411% [at 18.6 µM] (inactive),0.844% [at 18.6 µM] (inactive)
CN(C)c1ccc(SC#N)cc1,inactive,inactive,inactive,,inactive,inactive,,inactive,inactive,,,,
Oc1ccc2c(c1)-c1ccccc1C2,inactive,inactive,inactive,9.69 µM (active),inactive,inactive,inactive,inactive,,,,,
C=CC(=O)OCC(CO)(COC(=O)C=C)COC(=O)C=C,4.87 µM (active) and 5.45 µM (active),4.34 µM (active),12.2 µM (active) and 15.4 µM (active),,inactive,inactive,inactive,,,,,,
CCN(C(=O)N(CC)c1ccccc1)c1ccccc1,inactive,inactive,inactive,,inactive,inactive,inactive,,,,,,
CCCCCCC[N+](CC)(CC)CCCCc1ccc(Cl)cc1,inactive,inactive,inactive,,,,,,inactive,-0.305% [at 18.6 µM] (inactive),-0.0059% [at 18.6 µM] (inactive),0.0756% [at 18.6 µM] (inactive),-0.312% [at 18.6 µM] (inactive)
CNCc1cc(F)ccc1Oc1ccc(Cl)c(Cl)c1,inactive,inactive,inactive,,inactive,inactive,,inactive,inactive,,,,
COc1ccc(CN2CCN(C(c3ccc(F)cc3)c3ccc(F)cc3)CC2)c(OC)c1OC,inactive,26.6 µM (active),21.1 µM (active),,inactive,inactive,,inactive,inactive,,,,
CCCCN(CCCC)c1ccc(C(=O)c2ccccc2C(=O)O)c(O)c1,inactive,17.4 µM (active),inactive,,inactive,inactive,inactive,inactive,inactive,,,,
CCOC(=O)O[C@H](C)OC(=O)c1ccc2c(c1)cc(C(=O)NC1CCN(C(C)C)CC1)n2Cc1cc(-c2ccc(Cl)s2)on1,inactive,25.5 µM (active),57.1 µM (active),64.1 µM (active),inactive,inactive,inactive,,,,,,
Cc1cc(CCN2CCN(c3nsc4ccccc34)CC2)cc2c1NC(=O)CC2(C)C,inactive,43.3 µM (active),61.1 µM (active),,inactive,inactive,inactive,inactive,54.5 µM (active),,,,
C=C(C)C(=O)OCC(O)COc1ccc(C(C)(C)c2ccc(OCC(O)COC(=O)C(=C)C)cc2)cc1 (centres undefined),inactive,54.5 µM (active),21.7 µM (active),5.45 µM (active),inactive,inactive,inactive,inactive,,,,,
O=C(Oc1cccc2cccnc12)c1ccccc1,inactive,inactive,inactive,,inactive,inactive,inactive,inactive,inactive,,,,
OCc1c[nH]c2ccccc12,inactive,inactive,inactive,24.3 µM (active),inactive,inactive,inactive,,,,,,
COc1cccc2c1C(=O)c1c(O)c3c(c(O)c1C2=O)C[C@@](O)(C(=O)CO)C[C@@H]3O[C@H]1C[C@H](N)[C@H](O[C@@H]2CCCCO2)[C@H](C)O1,2.37 µM (active),8.41 µM (active),,0.699 µM (active),,,inactive,,inactive,,,,
CC[C@@]1(O)C(=O)OCc2c1cc1n(c2=O)Cc2cc3c(CN(C)C)c(O)ccc3nc2-1,inactive,8.41 µM (active),,,inactive,inactive,17.8 µM [fluorescent] (active),inactive,inactive,,,,
Cc1ccc(O)c(C(C)(C)C)c1,inactive,54.4 µM (active) and inactive,,5.44 µM (active) and 27.3 µM (active),inactive,inactive,,inactive,27.3 µM (active) and 54.5 µM (active),,,,
